Results filed as inconclusive are left out. The source made the active and inactive calls. Rule for the calls: active = hit-call score of the fitted dose curve at least 0.9, where 1 is the maximum; inconclusive = response in the unintended direction; inactive = score below 0.9.
Experiment: ACEA_ER_AUC_viability: ACEA Biosciences xCELLigence Real-Time Cell Analysis on Estrogen Receptor Agonism for Viability (AID 2283782);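 note: hit means loss of impedance signal meaning reduced cell growth or viability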
Procedure, shortened: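 Continuous-exposure impedance cell analysis uses T-47D cells in charcoal-stripped serum, eight 1:4 dilutions topping at 100 uM final, biological duplicate. Area under the growth curve at 80 h is fitted against DMSO baseline.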

Row | Compound | AC50 | outcome
1 | C=C(C)[C@@H]1CCC2=CCC[C@@H](C)[C@]2(C)C1 | 77.6 µM (active) | –
2 | COCCOCCOCCOCCOC | – | inactive
3 | Nc1cccc(C(F)(F)F)c1 | – | inactive
4 | CCCCCCCC(C)=O | – | inactive
5 | CC[C@H]1OC(=O)[C@H](C)[C@@H](O[C@H]2C[C@@](C)(OC)[C@@H](O)[C@H](C)O2)[C@H](C)[C@@H](O[C@@H]2O[C@H](C)C[C@H](N(C)C)[C@H]2O)[C@](C)(O)C[C@@H](C)C(=NOCOCCOC)[C@H](C)[C@@H](O)[C@]1(C)O | – | inactive
6 | O=C(O)CCCC[C@@H]1SC[C@@H]2NC(=O)N[C@@H]21 | – | inactive
7 | CC(=O)[C@H]1[C@H](C#N)C[C@H]2[C@@H]3CC=C4C[C@@H](O)CC[C@]4(C)[C@H]3CC[C@@]21C | – | inactive
8 | O=S(=O)(O)c1ccccc1C=Cc1ccc(-c2ccc(C=Cc3ccccc3S(=O)(=O)O)cc2)cc1 | – | inactive
9 | CCCCCCCCCCCCCOP(=O)(O)O | 48.7 µM (active) | –
10 | Cc1cccc(N)n1 | – | inactive
11 | CC(C)C(=O)C(C)C | 19.7 µM (active) | –
12 | CC(=O)Oc1ccc(C)cc1 | – | inactive
13 | CCCCCCCC/C=C\CCCCCCCC(=O)OCCO | 4.96 µM (active) | –
14 | CC(C)=CCCC(C)C=O (stereo not given) | 11.9 µM (active) | –
15 | CO[Si](CCC1CCC2OC2C1)(OC)OC (stereo not given) | 37.7 µM (active) | –
16 | O=C(c1ccccc1)C1CCC1 | – | inactive
17 | O=c1n(CCO)c(=O)n(CCO)c(=O)n1CCO | – | inactive
18 | O=C1CCC(=O)N1Cl | – | inactive
19 | CCCCCCC1(C)CCC(=O)O1 (stereo not given) | – | inactive
20 | O=C1CCCCCCCCCCC(=O)OCCO1 | 68.3 µM (active) | –

— PubChem BioAssay (EPA / NIEHS)
